# Laboratory results: PubChem BioAssay (NCI)
# This is part of a sample that, as a whole, favours compounds with a hit. Of some 83,000 tested, about 20% had one in any assay.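 48-hour exposure, single concentration, 96-well plates; percent growth endpoint where 0 means no net growth. Active: below 10.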 Values without a mark were called inactive. Active and inactive are the calls of the source.
# Assays:
# Assay in all cases: NCI-60 one-dose screen, 48 h (100 = growth as untreated, 0 = no growth, -100 = all killed)
# Settings in all cases: 10 µM unless noted
# [1] = tested on: SR leukemia
# [2] = tested on: RPMI-8226 leukemia
# [3] = tested on: OVCAR-8 ovarian
# [4] = tested on: OVCAR-5 ovarian
# [5] = tested on: OVCAR-4 ovarian
# [6] = tested on: IGROV1 ovarian
# [7] = tested on: OVCAR-3 ovarian
# [8] = tested on: HS 578T breast
# [9] = tested on: NCI/ADR-RES ovarian
# [10] = tested on: T-47D breast
# [11] = tested on: BT-549 breast
# [12] = tested on: MDA-MB-435 melanoma
# [13] = tested on: SW-620 colon
# [14] = tested on: MCF7 breast
# [15] = tested on: HCT-116 colon
# [16] = tested on: HCC-2998 colon
# [17] = tested on: KM12 colon
# [18] = tested on: SK-OV-3 ovarian
Compound,growth [1] [%],growth [2] [%],growth [3] [%],growth [4] [%],growth [5] [%],growth [6] [%],growth [7],growth [8] [%],growth [9],growth [10] [%],growth [11] [%],growth [12],growth [13] [%],growth [14],growth [15] [%],growth [16] [%],growth [17],growth [18] [%]
O=C(O)c1ccc2c3ccc(C(=O)O)c4c(C(=O)O)ccc(c5ccc(C(=O)O)c1c25)c43,104,135,98,84.2,103,42.4,101%,107,114%,97.2,64.8,101%,97.5,93.3%,90.1,76.9,100%,–
COc1cc(C2c3cc4c(cc3C(OC(=O)C[n+]3ccccc3)C3COC(=O)C23)OCO4)cc(OC)c1OC (stereo not given),11.5,36.2,14.7,54,41.5,16.5,-57.7% (active),34.7,-3.91% (active),94.8,19.8,-8.6% (active),21.3,9.23% (active),–,13.3,-8.66% (active),–
O=[N+]([O-])c1ccc(N/N=C/C2CCCCCC2)c([N+](=O)[O-])c1,82.9,90.3,102,99.1,98.5,–,99.8%,96.9,104%,–,91,87.6%,79,94.8%,–,106,71.6%,102
O=c1[nH]c(=S)[nH]n1C(=S)n1[nH]c(=S)[nH]c1=O,99.7,99,101,105,112,101,110%,98.5,95.2%,92,108,110%,98.5,91.8%,102,99.6,98.4%,–
